Source: PubChem BioAssay AID651947 (Broad Institute, 2012)
Entries with a potency or affinity are not part of this list. Inconclusive results are not listed. A number with no mark means an inactive call.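 Rule for the calls: active = luminescence drop in HepG2 cells whose fitted half-effect dose is at most twice the top valid dose; inconclusive = flat curve with 30 to 70% signal loss, or unreliable fit; inactive = the rest.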

Test: HepG2 hepatoma cell viability loss – plate reader, dry powder, cytotoxicity control, dose response (AID 651947)
Details: ATP luminescence (CellTiter-Glo), 48 h, hits give low values; at 26 µM unless noted
Molecule `c1ccc(-c2nnc(SCc3ncco3)o2)cc1` has a max activity of 8.06% [at 0.195 µM]. Molecule `CCSc1nnc(-c2ccccc2)o1` has a max activity of 23.2% [at 12 µM]. For `CS(=O)(=O)c1ccc(-c2nnc(SCc3ccccc3)o2)cc1`, the max activity was -40.3%. In the case of `O=C(Cc1ccccc1)C(C(=O)c1nnc(-c2ccccc2)o1)c1ccccc1` (stereo not given), the max activity is reported as -29.7%. `COc1cccc(-c2nnc(SCc3ccccc3)o2)c1` gave a max activity of 22.1% [at 12 µM].
